High-throughput results (PubChem BioAssay)
HT1080 IDH1KD tx = HT-1080 IDH1 knockdown cell toxicity (counter line). HT-1080 IDH1 knockdown viability, ATP luminescence, 48 h. Potency, µM (doses to about 46.1 µM), usual class: cytotoxic. 360,000 tested, 2% active
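After a 2 h attachment period, IDH1KD HT-1080 cells took pin-transferred compound for 48 h at 37 °C; ATP-based luminescence after 10 min room-temperature reagent incubation reported viability.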
KB-3-1 cytotox = KB-3-1 parental cell cytotoxicity | KB-3-1 viability, CellTiter-Glo ATP luminescence, 72 h | Potency, µM (doses to about 46.1 µM), actives largely listed as cytotoxic | 400,000 tested, 1.4% active | AID 1347075; further: nearly all actives have a fitted effect of over 60% in size
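Luminescent ATP read-out (CellTiter-Glo) measures survival of drug-naive KB-3-1 cells after 72 h compound exposure at 37 °C. Titration series was screened from lowest to highest concentration, with DMSO vehicle plates as background controls.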
MCF10A rerep = DNA re-replication induction in MCF 10a cells; MCF 10A DNA re-replication, Hoechst nuclear intensity, 48 h; 350,000 tested, 2.9% active; Potency, µM (doses to about 46.1 µM), actives largely listed as activators; further: nearly all actives have a fitted effect of over 50% in size
KB-V1 MDR tox = KB-V1 MDR subline cytotoxicity; KB-V1 MDR cells viability, CellTiter-Glo, 72 h; Potency, µM (series often up to 46.1 µM), most hits filed as cytotoxic; 400,000 tested, 3.4% active; further: nearly all actives have a fitted effect of over 60% in size
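Potencies derive from concentration-effect curves fitted to normalized luminescence (CellTiter-Glo) of KB-V1 cells treated for 72 h at 37 degrees C in phenol-red-free DMEM containing 10% FBS.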
HT1080NT lethal = kills 2HG-producing HT-1080-NT fibrosarcoma cells; HT-1080-NT fibrosarcoma viability, CellTiter-Glo ATP luminescence, 48 h; Potency, µM (top dose mostly 46.1 µM), most hits filed as cytotoxic; 360,000 tested, 1.6% active; AID 686970;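 further: NT is the 2HG producing partner of a matched IDH1 knockdown line; nearly all actives have a fitted effect of over 55% in size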
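750 cells/well, RPMI + 5% FBS; 2 h settle, compound pin-transfer, 48 h at 37 degrees C. CellTiter-Glo 10 min RT, luminescence. Normalized to DMSO and media-only wells.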
SW480 rereplic = inducers of DNA re-replication in SW480 colon cancer cells; SW480 DNA re-replication, Hoechst DNA content imaging, 48 h; Potency, µM (highest dose often 46.1 µM), usual class: activators; AID 624297; 340,000 tested, 1.8% active; further: nearly all actives have a fitted effect of over 55% in size
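Quantitative HTS format with DMSO vehicle controls; 48 hr drug incubation at 37 C, then 40 min Hoechst staining and scanning imager measurement at 405 nm excitation.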
Numbers stand for hits; ! = not confirmed by another sample; [ ] = remark or other dose. This is a sample that favours compounds with a hit; in the whole collection about 7.9% have one here. The call rests on the fitted dose curve; in most records, active means well fitted curve in the direction sought with a large enough effect; inconclusive means small, poorly fitted or top-dose-only effect, or another doubt; inactive means no such curve, though single readings can be large; an effect the other way counts as inactive or inconclusive.

Cc1cc(C)c2nc(N3CCCC(C(=O)NCc4ccccc4F)C3)sc2c1 (centres undefined) was read as KB-3-1 cytotox inactive and KB-V1 MDR tox inactive.
For c1ccc(-c2n[nH]c(-c3ccccn3)n2)nc1 the results were HT1080 IDH1KD tx inconclusive, KB-3-1 cytotox inactive, MCF10A rerep inactive, KB-V1 MDR tox inconclusive, HT1080NT lethal inactive and SW480 rereplic inactive.
Screening CN1CCN(C(=O)c2ccc3c(c2)N(C)C(=O)/C(=C/c2cccc(Cl)c2)S3)CC1 returned HT1080 IDH1KD tx inactive, KB-3-1 cytotox inactive, MCF10A rerep 13µM, KB-V1 MDR tox inactive, HT1080NT lethal inactive and SW480 rereplic inactive.
For Cc1ccccc1S(=O)(=O)NCC1CCCO1 (centres undefined) the results were HT1080 IDH1KD tx inactive, KB-3-1 cytotox inactive, MCF10A rerep inactive, KB-V1 MDR tox inactive, HT1080NT lethal inactive and SW480 rereplic 26µM.
Screening Cc1ccc(Nc2c3c(nc4ccccc24)CCC3)cc1F returned KB-3-1 cytotox 21µM and KB-V1 MDR tox inactive.
For COc1ccccc1/C=C\C(=O)NCC(=O)N/N=C/c1cccc(OC)c1O the results were HT1080 IDH1KD tx 15µM, KB-3-1 cytotox inconclusive, MCF10A rerep inactive, KB-V1 MDR tox inactive, HT1080NT lethal inconclusive and SW480 rereplic inconclusive.
Screening O=C(NC1CCCCCCC1)C1CCN(c2nc3ccccc3o2)CC1 returned HT1080 IDH1KD tx inactive, KB-3-1 cytotox 18.4µM, MCF10A rerep inactive, KB-V1 MDR tox 2.31µM, HT1080NT lethal inconclusive and SW480 rereplic inactive.
`Cc1cc(C(=O)CSc2nnc(-c3ccco3)o2)c(C)n1-c1ccc2c(c1)OCCO2` gave HT1080 IDH1KD tx inactive, KB-3-1 cytotox inactive, MCF10A rerep inconclusive, KB-V1 MDR tox inconclusive, HT1080NT lethal inactive and SW480 rereplic inactive.
CC(=O)OC[C@H]1O[C@@H](O/N=C/[C@@H](C)[C@H](OCc2ccccc2)C(C)C)[C@H](OC(C)=O)[C@@H](OC(C)=O)[C@@H]1OC(C)=O was read as MCF10A rerep inactive and SW480 rereplic inactive.
`O=C(Cn1cc(C(F)(F)F)ccc1=O)NCCc1ccc(Cl)cc1Cl` gave HT1080 IDH1KD tx inconclusive, KB-3-1 cytotox inactive, MCF10A rerep inactive, KB-V1 MDR tox inactive, HT1080NT lethal inactive and SW480 rereplic inactive.
For CCCCN(CC)S(=O)(=O)c1ccc(C(=O)Nc2nnc(CSC)o2)cc1 the results were HT1080 IDH1KD tx inconclusive, KB-3-1 cytotox inconclusive, MCF10A rerep inconclusive, KB-V1 MDR tox inactive, HT1080NT lethal inactive and SW480 rereplic inconclusive.
`O=C(NCC(F)(F)F)c1cc2c(c(-c3cccc(-c4ccccc4F)c3)n1)[C@@H](CCO)N(C(=O)CC1CC1)C2` gave HT1080 IDH1KD tx 20.6µM, KB-3-1 cytotox inconclusive, KB-V1 MDR tox inconclusive and HT1080NT lethal inconclusive.
N=c1c2c(n(Cc3ccc(F)cc3)c3c1CCC3)CCC2 was read as HT1080 IDH1KD tx 10µM, KB-3-1 cytotox inactive, MCF10A rerep inactive, KB-V1 MDR tox inactive, HT1080NT lethal 7.08µM and SW480 rereplic inactive.
For CCc1ccc(C(=O)Cn2ccsc2=N)cc1 the results were HT1080 IDH1KD tx inactive, KB-3-1 cytotox inconclusive, MCF10A rerep inactive, KB-V1 MDR tox 18µM, HT1080NT lethal inactive and SW480 rereplic inactive.
Screening CCC(=O)N1CCc2cc(S(=O)(=O)NC(Cc3ccccc3)C(=O)NCc3cccc(OC)c3)ccc21 (centres undefined) returned KB-3-1 cytotox inactive and KB-V1 MDR tox inactive.
For CCOc1cc(CNCCSc2nnnn2C)cc(Br)c1OCc1ccc(F)cc1 the results were HT1080 IDH1KD tx inactive, KB-3-1 cytotox inconclusive, MCF10A rerep inactive, KB-V1 MDR tox 18µM, HT1080NT lethal 23µM and SW480 rereplic inconclusive.
O=C(Nc1cccc(S(=O)(=O)N2CCCCC2)c1)c1ccc2c(=O)n3c(nc2c1)CCCCC3 was read as HT1080 IDH1KD tx inconclusive, KB-3-1 cytotox 12µM, MCF10A rerep inactive, KB-V1 MDR tox 5.8µM, HT1080NT lethal inactive and SW480 rereplic inactive.
Screening Cc1cc(C)cc(OCC(=O)N2N=C(c3cccnc3)CC2(O)C(F)(F)F)c1 (centres undefined) returned HT1080 IDH1KD tx inactive, KB-3-1 cytotox inactive, MCF10A rerep inactive, KB-V1 MDR tox inconclusive, HT1080NT lethal inactive and SW480 rereplic inactive.
O=C(Cn1c(=O)ccc2cc(S(=O)(=O)N3CCCC3)ccc21)NCc1ccc(F)cc1 was read as KB-3-1 cytotox inactive and KB-V1 MDR tox inactive.
`Cc1ccc(C)c2[nH]c(=O)c(CN(CCN3CCCC3)C(=O)Nc3ccc(F)cc3)cc12` gave HT1080 IDH1KD tx inconclusive, KB-3-1 cytotox inconclusive, MCF10A rerep inconclusive, KB-V1 MDR tox inactive, HT1080NT lethal 16µM and SW480 rereplic inactive.
COc1cc(OC)cc(C(=O)NCc2ccc3[nH]c(C)cc3c2)c1 was read as HT1080 IDH1KD tx inactive, KB-3-1 cytotox inactive, MCF10A rerep 0.651µM, KB-V1 MDR tox inactive, HT1080NT lethal inactive and SW480 rereplic inactive.
CCOC(=O)c1cc2c(=O)n3cccc(C)c3nc2n(CCOC)c1=NC(C)=O was read as HT1080 IDH1KD tx inactive, KB-3-1 cytotox inactive, MCF10A rerep 3.7µM, KB-V1 MDR tox inconclusive, HT1080NT lethal inactive and SW480 rereplic 5.8µM.
Screening COc1ccc(-c2noc(-c3ccc(NCc4ccccc4OC)c([N+](=O)[O-])c3)n2)cc1 returned KB-3-1 cytotox inactive and KB-V1 MDR tox inactive.
Screening Cc1ccc(Nc2nc(CSc3nnc(-c4ccccc4C)n3C)cs2)cc1 returned HT1080 IDH1KD tx inactive, KB-3-1 cytotox inconclusive, MCF10A rerep inconclusive, KB-V1 MDR tox 6.51µM, HT1080NT lethal inactive and SW480 rereplic inactive.
Screening CCOC(=O)c1c(CSc2ccccc2)n(C)c2cc(Br)c(OCC(O)CNC(CO)(CO)CO)cc12 (centres undefined) returned HT1080 IDH1KD tx inactive, KB-3-1 cytotox inconclusive, MCF10A rerep 21µM, KB-V1 MDR tox inactive, HT1080NT lethal inactive and SW480 rereplic inconclusive.
O=C(Cn1ncc2c3ccccc3n(Cc3ccccc3F)c2c1=O)NCCCN1CCCC1=O was read as HT1080 IDH1KD tx inactive, KB-3-1 cytotox 6.5µM, MCF10A rerep inactive, KB-V1 MDR tox inconclusive, HT1080NT lethal inactive and SW480 rereplic inactive.
O=C(NCc1ccccc1Br)c1ccc2c(c1)nc1n2CCOC1 was read as KB-3-1 cytotox inactive and KB-V1 MDR tox inconclusive.
`Cc1ccc(-n2c3nc(=O)n(C)c(=O)c-3cc3ccccc32)cc1` gave HT1080 IDH1KD tx inactive, KB-3-1 cytotox inactive, MCF10A rerep inactive, KB-V1 MDR tox inactive, HT1080NT lethal inactive and SW480 rereplic inconclusive.
`CN(C)/C=C/C(=O)c1ccc(Cl)cc1` gave HT1080 IDH1KD tx inactive, KB-3-1 cytotox inactive, MCF10A rerep 18.4µM, KB-V1 MDR tox inactive, HT1080NT lethal inactive and SW480 rereplic inactive.
